# Records with an inconclusive call do not appear. Calls of active or inactive are those of the source. Calls come from the whole dose curve; as a rule, active = well fitted inhibition curve with a large enough effect; inconclusive = small, poorly fitted or top-dose-only effect; inactive = flat fitted curve, though single readings scatter.
# Assay: P-glycoprotein substrates identified in KB-8-5-11 adenocarcinoma cell line, qHTS therapeutic library screen (AID 1346987); note: nearly all actives have a fitted effect of over 65% in size
# Details: KB-8-5-11 (P-gp overexpressing) viability, CellTiter-Glo, 72 h; series mostly up to 44.5 µM; activity change, negative = cytotoxicity: at the top concentration
# Method in brief: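 Steps: plate 500 KB-8-5-11 cells/well in DMEM + 10% FCS (colchicine removed); pin compounds in dose-response; incubate 72 h, 37 degree C, 5% CO2; add CellTiter-Glo, 5 min; read luminescence.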
# % is set by controls: 0 for no effect and ±100 for the full control effect; potency is the fitted concentration of half-maximal effect.
Compound,outcome,"activity change, negative = cytotoxicity",Potency
CC1CCC2C(C)(C)CC(C)(CO)C2(O)C1C(=O)O (stereo not drawn),inactive,–,–
O=C(O)C[C@H]1CCC(=O)[C@@H]1C/C=C\CCOC1OC(CO)C(O)C(O)C1O (stereo partly drawn),–,7.73% (inactive),–
CN1CCC(c2c[nH]c3ccc(NC(=O)c4ccc(F)cc4)cc23)CC1,inactive,–,–
OC[C@H]1O[C@@H](Oc2cc(O)cc(-c3cc4ccc(O)cc4o3)c2)[C@H](O)[C@@H](O)[C@@H]1O,inactive [at 17.3 µM],–,–
CN[C@@H]1[C@@H](O)[C@@H](O[C@@H]2[C@@H](O)[C@H](O[C@H]3O[C@H](CN)[C@@H](O)[C@H](O)[C@H]3O)[C@@H](N)C[C@H]2NC(=O)[C@@H](O)CN)OC[C@]1(C)O,inactive,–,–
CC12CC34C=CC(=O)C(C)(CCC(=O)O)C3C(CC1C4)O2 (stereo not drawn),inactive,–,–
CC(=O)c1c(C)cc(O[C@@H]2O[C@H](CO)[C@@H](O)[C@H](O)[C@H]2O)cc1O,inactive,–,–
CON(C)C(=O)N1N=C(c2cc(F)ccc2F)S[C@@]1(CCCN)c1ccccc1,–,–,164 nM (active)
CCOc1ccc(C(Nc2ccccn2)c2ccc3ccc(C)nc3c2O)cc1C (stereo not drawn),–,3.67% (inactive),–
C=C1CC2C3(C)C(OC(C)=O)CC(=O)OC(C)(C)C3C(O)C(OC(C)=O)C2(C)C2C(=O)OC(C)C(=O)C12C (stereo not drawn),–,4.84% [at 17.3 µM] (inactive),–
O=C(/C=C/c1ccc(O)c(O)c1)OCc1ccccc1O[C@@H]1O[C@H](CO)[C@@H](O)[C@H](O)[C@H]1O,–,5.44% [at 17.3 µM] (inactive),–
CC(C)(O)CNc1nc(Nc2ccnc(C(F)(F)F)c2)nc(-c2cccc(C(F)(F)F)n2)n1,–,-17.9% [at 17.3 µM] (inactive),–
CC1(CO)CC2C(O)C(=O)C3(CO)CC3(C)C2C1 (stereo not drawn),inactive,–,–
